VDR inhibitor – vitamin D3 receptor (human) inhibition; VDR-SRC2-3 peptide fluorescence polarization, 2 h; Potency, µM, actives largely listed as inhibitors; hit rate 0.93% among 400,000; AID 504847
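Reagent solutions, kept cold and dark, are dispensed first; compounds are then pinned in at 23 nl, plates briefly spun, and incubated 2 h at ambient temperature. Inhibition of VDR–SRC2-3 peptide binding is read by fluorescence polarization.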
PLK1 PBD block – blocks phosphopeptide binding to human PLK1 polo-box domain; P53350; Plk1 PBD binding of FITC phosphopeptide, fluorescence polarization; Potency, µM, hits mostly inhibitors; hit rate 2.8% among 360,000; AID 720504; further: series mostly up to about 57 µM; nearly all actives have a fitted effect of over 65% in size
KAT2A inh – blocks human GCN5L2 histone acetyltransferase; Potency, µM (highest dose often 58.9 µM), actives largely listed as inhibitors; AID 504327; Q92830; GCN5L2 HAT assay, ThioGlo1 CoA-SH fluorescence; hit rate 0.21% among 390,000
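GCN5L2 (20 nM) in 50mM HEPES pH 7.5, 0.1mM EDTA, 0.01% Tween-20 preincubated 15 min with compounds at room temperature. Reaction started with H3(1-25) 75uM, acetyl-CoA 70uM, ThioGlo1 50uM; CoA-thiol fluorescence (Ex340/Em540) read at 0 and 20 min.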
ALOX12 inh – blocks human arachidonate 12S-lipoxygenase. P18054. purified 12hLO, xylenol orange hydroperoxide absorbance. Potency, µM (highest dose often 108 µM), most hits filed as inhibitors. hit rate 1.1% among 580,000
Target sequence (P18054 whole entry, looked up): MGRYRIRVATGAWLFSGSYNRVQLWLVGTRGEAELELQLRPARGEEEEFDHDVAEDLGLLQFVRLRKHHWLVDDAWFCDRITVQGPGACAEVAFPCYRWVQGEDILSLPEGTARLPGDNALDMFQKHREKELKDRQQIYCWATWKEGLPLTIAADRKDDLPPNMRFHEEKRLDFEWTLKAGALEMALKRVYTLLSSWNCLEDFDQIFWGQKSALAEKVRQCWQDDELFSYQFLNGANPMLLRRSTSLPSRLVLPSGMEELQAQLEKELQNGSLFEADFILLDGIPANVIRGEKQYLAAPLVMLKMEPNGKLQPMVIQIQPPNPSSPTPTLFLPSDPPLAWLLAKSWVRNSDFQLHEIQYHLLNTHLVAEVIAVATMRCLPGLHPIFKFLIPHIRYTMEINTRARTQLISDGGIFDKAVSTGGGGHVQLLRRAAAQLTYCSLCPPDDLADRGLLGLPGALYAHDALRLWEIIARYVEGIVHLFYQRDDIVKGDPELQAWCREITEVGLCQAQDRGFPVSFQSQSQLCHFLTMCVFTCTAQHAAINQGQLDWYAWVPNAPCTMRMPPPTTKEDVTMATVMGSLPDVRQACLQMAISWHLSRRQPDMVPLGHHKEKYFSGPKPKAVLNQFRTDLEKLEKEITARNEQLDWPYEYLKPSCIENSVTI
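Purified human 12hLO (150 nM final) in 25 mM Hepes, 0.01% Triton X-100, pH 7.0 was preincubated 15 min at room temperature with compound. Then 40 uM arachidonic acid was added, 30 min. Hydroperoxide was read by Fe-XO absorbance ratio 573/405 nm.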
Of the large screens only hits and unclear results are named; the others gave an inactive call; ! = a repeat was not active. Most compounds without a hit are left out; they make up all but 3% or so of the library. The call rests on the fitted dose curve; in most records, active means well fitted curve in the direction sought with a large enough effect; inconclusive means small, poorly fitted or top-dose-only effect, or another doubt; inactive means no such curve, though single readings can be large; an effect the other way counts as inactive or inconclusive.

O=C(CC12CC3CC(CC(C3)C1)C2)NC(=S)NCc1ccccc1	ALOX12 inh 28µM
CCC(=O)Nc1ccc(-c2csc(NCCOC)n2)cc1	ALOX12 inh 14µM (no result: VDR inhibitor, PLK1 PBD block, KAT2A inh)
Cc1ccccc1CC(=O)Nc1ccccc1NS(C)(=O)=O	none (no result: VDR inhibitor, PLK1 PBD block, KAT2A inh)
CC1=NN(c2ccccc2)C(=O)/C1=C\c1cn(C)c2ccccc12	none
CN(CC(=O)Nc1ccc(F)cc1)C(=O)c1cc(-c2ccco2)nc2ccccc12	PLK1 PBD block inconclusive, ALOX12 inh 14µM
Fc1ccc(F)c(C2=NNC(=Nc3ccccc3F)SC2)c1	none
Cc1ccc(NC(=O)c2ccc3c(SCC(=O)O)c4c(nc3c2)CCCC4)c(Br)c1	VDR inhibitor inconclusive, PLK1 PBD block inconclusive
COc1ccc(C2CC2/C(=N/O)c2ccccc2)cc1 (stereo not given)	VDR inhibitor 20µM, PLK1 PBD block 13µM
Cc1cc(C)c2oc(C(=O)N(Cc3ccc(Cl)cc3)C3CCS(=O)(=O)C3)cc(=O)c2c1 (stereo not given)	none (no result: VDR inhibitor, PLK1 PBD block, KAT2A inh)
COc1ccc(C)cc1-n1nnnc1SCC1CCCO1 (stereo not given)	PLK1 PBD block 24µM
O=C(NCc1ccccc1)c1nnc(CS(=O)(=O)c2ccccc2)o1	none
Cn1c(=O)c2c(nc(NCCCn3ccnc3)n2Cc2ccc(F)cc2)n(C)c1=O	none (no result: VDR inhibitor, PLK1 PBD block, KAT2A inh)
N#Cc1c(-c2ccc(C(F)(F)F)cc2)cc(-c2ccccc2)[nH]c1=S	PLK1 PBD block 24µM, ALOX12 inh inconclusive
O=C1c2cccc3c(O)ccc(c23)C(=O)N1Cc1ccccc1	PLK1 PBD block 6µM
CN(C)C(=O)c1cccc(NC(=O)c2ccc(-c3ccccc3)cc2)c1	none (no result: VDR inhibitor, PLK1 PBD block, KAT2A inh)
CS(=O)(=O)N1CCN(c2ccccc2NC(=O)c2ccc([N+](=O)[O-])o2)CC1	VDR inhibitor inconclusive, PLK1 PBD block 3.4µM
CCc1nnc2c(NCCc3ccc(OC)c(OC)c3)nc3ccccc3n12	VDR inhibitor inconclusive, PLK1 PBD block 27µM
CC(C)C(=O)Nc1ccccc1C(C)C	none (no result: VDR inhibitor, PLK1 PBD block, KAT2A inh)
CCOCC(=O)Nc1nnc(COc2ccc(Cl)cc2)s1	VDR inhibitor 79µM, PLK1 PBD block 6.7µM, ALOX12 inh inconclusive
S=c1nc(-c2ccc(Br)cc2)[nH]c2ccccc12	VDR inhibitor inconclusive, PLK1 PBD block 12µM
O=C(O)/C(=C\c1c(C(=O)O)[nH]c2cc(Cl)cc(Cl)c12)c1ccccc1	ALOX12 inh 35µM
NC(=O)c1ccc(C(=O)N2CCC(c3nc4cc(Cl)ccc4o3)CC2)cc1	none (no result: VDR inhibitor, PLK1 PBD block, KAT2A inh)
CCOC(=O)C1=C(C)OC(N)=C(C#N)C1c1c(C)nn(-c2ccccc2)c1Cl (stereo not given)	VDR inhibitor 71µM, KAT2A inh inconclusive
COc1ccc(N=Cc2nc(-c3ccccc3)oc2OC(C)=O)cc1	VDR inhibitor 28µM, PLK1 PBD block inconclusive
CC(=O)Nc1ccc(C2=NN(C)C(=NCc3ccccc3)SC2)cc1	PLK1 PBD block 30µM
Cc1[nH]nc2c1C(c1ccc(-c3ccccc3C#N)o1)C(C#N)=C(N)O2 (stereo not given)	PLK1 PBD block 30µM (no result: ALOX12 inh)
CN1c2cccc3cccc(c23)N(C)C1(C)C	none
Cn1cc(/C=C/C(=O)N2CCCC(C(F)(F)F)C2)c(=O)n(C)c1=O (stereo not given)	none (no result: VDR inhibitor, PLK1 PBD block, KAT2A inh)
c1cncc(CNc2ncnc3ccc(-c4ccoc4)cc23)c1	VDR inhibitor inconclusive, KAT2A inh 28µM! (no result: PLK1 PBD block)
O=C(O)c1ccc2oc(C(=O)c3ccccc3)cc2c1	none (no result: VDR inhibitor, PLK1 PBD block, KAT2A inh)
Cc1ccc(N(C)C(=O)c2cc(-c3ccco3)nc3ccccc23)cc1	ALOX12 inh 35µM (no result: VDR inhibitor, PLK1 PBD block, KAT2A inh)
Cc1cc(=O)oc2cc(OCc3nc(CC(C)C)no3)ccc12	none (no result: VDR inhibitor, PLK1 PBD block, KAT2A inh)
CC(C)CCn1c(NCCCO)nc2c1c(=O)[nH]c(=O)n2C	none (no result: VDR inhibitor, PLK1 PBD block, KAT2A inh)
CCCCCn1c(=O)c2ccccc2n2c(=S)[nH]nc12	VDR inhibitor inconclusive, PLK1 PBD block 19µM, ALOX12 inh 45µM
COC(=O)c1sccc1NC(=O)CC1C(=O)NCCN1C(=O)c1ccc(N(C)C)cc1 (stereo not given)	none
C=CCN1C(c2ccc(Br)cc2)=CS/C1=C(\C#N)c1nnc(N2CCOCC2)n1-c1ccccc1	ALOX12 inh 40µM (no result: KAT2A inh)
COc1ccc(C(=O)Nc2ccc3oc(=O)ccc3c2)cc1	none (no result: VDR inhibitor, PLK1 PBD block, KAT2A inh)
CCCCNC(=O)C1(NC(=O)Nc2ccc(C)cc2)CCCCC1	VDR inhibitor inconclusive, PLK1 PBD block 7.5µM
CS/C(=N/S(=O)(=O)c1ccc(C)cc1)c1ccccc1	PLK1 PBD block inconclusive
O=C(Nc1ccc(F)cc1)c1cnc(N2CCCCC2)c2ccccc12	none (no result: VDR inhibitor, PLK1 PBD block, KAT2A inh)
CCOC(=O)C1C(=O)NC(SCC(=O)OC)=C(C#N)C1c1ccccc1OCC (stereo not given)	none (no result: KAT2A inh)
N=c1c(S(=O)(=O)c2ccccc2)cc2c(=O)n3ccccc3nc2n1Cc1ccco1	KAT2A inh inconclusive
CCC(=O)Nc1ccc2nc(SCCOc3ccccc3)sc2c1	none (no result: PLK1 PBD block)

Assay outcomes (PubChem)
